Bioassay records from PubChem.
This excerpt belongs to a sample that is enriched for hits.
TTR transcr act: increases transthyretin transcription; 1.3% of 92,000 active; AID 1117267; activation, % at 16.7 µM; SH-SY5Y TTR promoter Gaussia luciferase, luminescence; 100% = recombinant luciferase protein wells;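 active means activation above the mean of all tested compounds plus 3 SD, cut at about 9.5% in these data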;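 further: cells exposed to compounds for one day before reading; 0% = median of all test compound wells on the plate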
TTR inh HuH7: HuH7 TTR transcription inhibition, counter-screen; shares compounds with TTR transcr act; HuH7 TTR promoter-Gaussia luciferase reporter, luminescence; inhibition, % at 16.7 µM; 4% of 1,100 active; AID 1117279;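 active means average inhibition above the solvent-only control wells' mean plus 3 SD, cut at about 15% in these data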;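 further: 0% = cells with DMSO only and 100% = cells with inhibitor control FD; inhibitors lower well luminescence so higher value means more inhibition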
TTR act confirm: human TTR transcription activation, confirmation. shares compounds with TTR transcr act. SHSY5Y TTR promoter Gaussia luciferase, luminescence; 100% = purified Lucia enzyme wells, no cells. activation, % at 16.7 µM. 1,100 tested, under 10 active. AID 1117280;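 active means mean activation above a set limit taken from the earlier primary screen, cut at about 11% in these data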;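 further: 0% = DMSO-treated cells and 100% = recombinant Lucia luciferase without cells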
* marks the source's active call; other numbers are inactive results.

SMILES	TTR transcr act	others
S=C(NCc1ccccc1)NCc1ccccn1	1
Nc1nnnn1/N=C/c1cc(Br)ccc1O	12*	TTR inh HuH7=-17;TTR act confirm=0
O=C(/C=C/c1ccccc1)Nc1ccc(Cl)cn1	-3
COCc1cc(CN2CCN(CCc3ccccc3)C(CCO)C2)ccc1OC (stereo not given)	-1
CC(=O)OCC(=O)Nc1c(C)cc(C)cc1C	9.9*	TTR inh HuH7=-11;TTR act confirm=1
CCOC(=O)Nc1cc(NC(=O)OCC)c(C)nc1C	0
Cc1ccc(NC(=O)CSc2ccc3nnc(CCNC(=O)c4ccccc4)n3n2)c(C)c1	0
C=CCN1C(=O)[C@H](CC(=O)N2CCC(c3ccccc3)CC2)[C@@]2(C(=O)OCC)CCCC=C12	-2
CC(=O)Nc1cccc(-c2ccnc3c2CC(C(=O)Nc2cccnc2)O3)c1 (stereo not given)	5
COc1ccc2cc(C(=O)NC3CCCCC3)c(=O)oc2c1	11*	TTR inh HuH7=-5;TTR act confirm=0
Cc1cccc(C(=O)NNC(=O)c2ccccc2-n2cccc2)c1	-1
CSc1ccc(-c2csc(N3CCC(C(N)=O)CC3)n2)cc1	1
COc1c(O)cccc1[C@@H](O)C1CCN(CCc2ccc(F)cc2)CC1	70*	TTR inh HuH7=-4;TTR act confirm=0
CCN(CC)CCCNC(=S)N1CCN(c2nc3ccccc3n2CC)CC1	-2
O=C(OCC#CCSc1nnc(-c2cccc3ccccc23)o1)c1cccc(F)c1	9
O=C(Nc1ccc(F)cc1)OC1CC2CC1[C@H]1CCCCN1C2 (stereo not given in full)	1
CCOC(=O)[C@]12CCCC=C1N(Cc1ccc(OC)cc1)C(=O)[C@@H]2CC(=O)NCCC(C)C	0
CCc1noc(C)c1C(=O)N1CCN(S(=O)(=O)c2ccc(Br)cc2)CC1	1
CCN(CC(=O)NCc1ccccn1)S(=O)(=O)c1ccc(Cl)cc1	0
CSc1ccccc1NC(=O)CN(C)CC(=O)Nc1ccc(Cl)cc1F	-1
Cc1cc(C)c(OCCNCc2ccccc2)c(C)c1	13*	TTR inh HuH7=-11;TTR act confirm=1
O=C(NC1CCCCN(Cc2cccc(Cl)c2)C1=O)c1ccc(Cl)cc1Cl (stereo not given)	-2
CCOC(=O)Cc1csc(NC(=O)COc2ccc3c(c2)CCC3)n1	14*	TTR inh HuH7=-24;TTR act confirm=0
C=CCN1C(=O)[C@@H](CC(=O)NCCCOCCCC)[C@]2(C(=O)OC)CCCCC=C12	2
CC1(C)CC(=O)C=C(c2ccc(CO)cc2)C1=O	0
SMILES	TTR transcr act	others
COC(=O)CC1C(=O)NCCN1C(=S)Nc1cccc(C)c1 (stereo not given)	2
CC(=O)C1CCC2C3CC=C4CC(SC(=N)N)CCC4(C)C3CCC12C (stereo not given)	-5
O=C(c1nc2nc(-c3ccccc3)cc(C(F)(F)F)n2n1)N1CCCCC1	11*	TTR inh HuH7=-3;TTR act confirm=0
O=C(CSc1nc2[nH]ncc2c(=O)[nH]1)N1CCCCC1	-1
COc1ccc(C2(C)NC(=O)N(CC(=O)Nc3ccc4c(c3)OCO4)C2=O)cc1OC (stereo not given)	15*	TTR inh HuH7=-12;TTR act confirm=1
CS(=O)(=O)N1N=C(c2cccs2)CC1c1ccccc1 (stereo not given)	1
Cc1ccc(/C=N/NC(=O)c2n[nH]c3c2CCCC3)cc1	-2
CCCNc1nc2c(c(=O)n(C)c(=O)n2C)n1Cc1cccc(C)c1	2
Cc1ccc(S(=O)(=O)N2CCOC23CCN(S(=O)(=O)c2c(C)cc(C)cc2C)CC3)cc1	-1
CC(=O)Nc1cccc(NC(=O)CSc2nnc(Cc3cccn3C)n2-c2ccc(C)cc2)c1	1
Cc1nc(C(F)(F)F)ccc1C(=O)Nc1ccccc1N1CCOCC1	2
C/C(=C\c1ccccc1)C(=O)NCc1ccco1	1
COC(C)(C)[C@H](O)COc1c2ccoc2cc2oc(=O)ccc12	13*	TTR inh HuH7=-21;TTR act confirm=0
CCOc1ncccc1C(=O)Nc1ccccc1N1CCOCC1	-2
O=C1CC(N(C(=O)c2ccco2)c2cccc(Cl)c2)C(=O)N1c1cccc(Cl)c1 (stereo not given)	-1
Cc1cc(Cl)ccc1NC(=S)N1CCN(C(=O)c2ccco2)CC1	-1
O=C(c1cccc(Br)c1)N1CCN(C(=O)N2CCOCC2)CC1	1
COc1ccc(-n2c(SCC(=O)Nc3nccs3)nc3c(c2=O)SCC3)cc1	2
Cc1ccc(CC(=O)NCc2ccc3c(c2)OCO3)cc1	-1
COc1ccc(-n2cc(CNCCCN3CCCC3=O)c(-c3ccccc3Cl)n2)cc1	1
Cc1cccc(C(=O)Nc2c(C(=O)N(C)C)cnn2-c2ccccc2)c1	11*	TTR inh HuH7=-13;TTR act confirm=-1
Nc1c(C(=O)NCC(O)c2ccccc2)cnn1-c1ccccc1 (stereo not given)	0
CCCC[C@H](C(=O)N(C)c1cccc(OC)c1)[C@@H](O)c1ccc2ccccc2c1	-1
CCOC(=O)NNC1CC(=O)N(c2ccccc2)C1=O (stereo not given)	2
Cc1ccccc1C(=O)Nc1nnc([C@@H]2C[C@H](O)[C@@H](CO)O2)s1	0
SMILES	TTR transcr act	others
O=C(NCCc1nc2ccccc2[nH]1)c1cccc(Br)c1	4
CC1(c2nnnn2-c2ccc3c(c2)OCCO3)CCC(=O)N1CCc1ccccc1F (stereo not given)	1
C#CCN(C[C@H]1[C@H](OC(=O)NCc2ccccc2F)[C@H](OC(=O)NCc2ccccc2F)C[C@H]2C(=O)N(c3ccccc3)C(=O)[C@@H]12)S(=O)(=O)c1ccc(C)cc1	0
CN(CC1CCCO1)S(=O)(=O)c1ccc(C(=O)NCc2ccccc2)cc1 (stereo not given)	3
CC1(C)CC(=O)C(C=NCCN2CCN(C(=S)NC3CCCCC3)CC2)=C(O)C1	2
O=C(OCc1cn(Cc2ccc(Cl)cc2)nn1)N1CCCC1	5
COc1cc(C(=O)N2CCN(C(=O)C3COc4ccccc4O3)CC2)cc(OC)c1OC (stereo not given)	0
COc1ccc(S[C@]2(C(=O)N3CCN(c4ncccn4)CC3)CC(=O)N(C(=O)C3CC3)[C@@H]2c2ccc(OC)cc2)cc1	7
O=C1C(Cl)=C(NCCCN2CCOCC2)C(=O)N1CCc1ccccc1	69*	TTR inh HuH7=-3;TTR act confirm=-1
CCOC(=O)C1CCN(S(=O)(=O)c2ccc3c(c2)NC(=O)CS3)CC1	11*	TTR inh HuH7=-15;TTR act confirm=0
O=C(CN1C(=O)CSc2ccc(S(=O)(=O)N3CCCCC3)cc21)NCc1cccnc1	11*	TTR inh HuH7=-13;TTR act confirm=-1
CC(=O)N/C(=C\c1ccccc1)C(=O)N1CCOCC1	-2
NC(=O)[C@H]1CC2(CC(c3cccc(NC(=O)COc4ccc(Cl)cc4)c3)=NO2)CN1C(=O)C(c1ccccc1)c1ccccc1 (stereo not given in full)	-8
O=C(NNC(=O)c1cc2ccccc2oc1=O)c1ccccc1	0
O=S1(=O)CCOC[C@H](Cc2ccccc2)N1Cc1ccc(F)cc1	6
N#Cc1ccc(NC(=O)OC2CC3CC2[C@H]2CCCCN2[C@H]3Cc2ccccc2)cc1 (stereo not given in full)	0
Cc1ccccc1OCCn1c(C)nc2ccccc21	-2
CC(C)C(NS(=O)(=O)c1ccc2c(c1)Cc1cc(S(=O)(=O)NC(C(=O)O)C(C)C)ccc1-2)C(=O)O (stereo not given)	1
COc1ccc(/C=C2/CN(Cc3ccc(OC)cc3OC)C3=NC(c4ccc5ccccc5c4)CC(=O)N32)cc1 (stereo not given)	-1
C[C@@H]1CCN(C2CC2)S(=O)(=O)c2ccc(N3CCC[C@H]3CO)cc2O1	0
COc1cc(-c2n[nH]c(=S)n2-c2ccccc2C(F)(F)F)cc(OC)c1OC	9.9*	TTR inh HuH7=-16;TTR act confirm=1
